# Assay results reported in PMC11006913.
# How the values were obtained:
# Assay in all cases: PBM; 200 nM protein, PBS
# Conditions in all cases: dsDNA, one strand shown
# [1] = target: HOXD13 (Homo sapiens, UniProt P35453 263-343, T313R)
# [2] = target: HOXD13 (Homo sapiens, UniProt P35453 263-343)
# [3] = target: HOXD13 (Homo sapiens, UniProt P35453 263-343, T313A)
# [4] = target: T1, SIX6 (Homo sapiens, UniProt O95475 114-200, T165A)
# T1 sequence: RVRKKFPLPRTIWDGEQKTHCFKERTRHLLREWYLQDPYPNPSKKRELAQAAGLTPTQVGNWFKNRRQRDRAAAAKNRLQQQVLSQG
# [5] = target: HOXC9 (Homo sapiens, UniProt P31274 178-260, R222W)
# Chain of HOXC9 (P31274 178-260 R222W): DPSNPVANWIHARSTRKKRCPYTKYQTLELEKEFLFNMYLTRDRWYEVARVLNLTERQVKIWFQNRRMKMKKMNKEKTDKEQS
# [6] = target: CRX (Homo sapiens, UniProt O43186 26-111, R41L)
# Chain of CRX (O43186 26-111 R41L): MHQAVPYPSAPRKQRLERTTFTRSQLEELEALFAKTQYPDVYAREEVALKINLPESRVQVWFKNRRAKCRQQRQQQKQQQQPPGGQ
# [7] = target: ALX3 (Homo sapiens, UniProt O95076 139-225, N203S)
# Chain of ALX3 (Homo sapiens, UniProt O95076 139-225, N203S) (O95076 139-225 N203S): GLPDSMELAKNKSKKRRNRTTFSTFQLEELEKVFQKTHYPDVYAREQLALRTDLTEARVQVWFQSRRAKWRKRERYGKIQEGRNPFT
# [8] = target: T2, NKX2-6 (Homo sapiens, UniProt A6NCS4 118-204)
# T2 sequence: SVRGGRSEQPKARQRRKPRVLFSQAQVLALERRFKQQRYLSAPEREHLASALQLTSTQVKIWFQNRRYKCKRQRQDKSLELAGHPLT
# [9] = target: PITX2 (Homo sapiens, UniProt Q99697 72-157)
# [10] = target: ALX3 (Homo sapiens, UniProt O95076 139-225)
# Chain of ALX3 (Homo sapiens, UniProt O95076 139-225) (O95076 139-225): as the sequence (O95076 139-225 N203S) above, with S65N counted along it
# [11] = target: ALX3 (Homo sapiens, UniProt O95076 139-225, L168Q)
# Chain of ALX3 (Homo sapiens, UniProt O95076 139-225, L168Q) (O95076 139-225 L168Q): as the sequence (O95076 139-225 N203S) above, with L30Q, S65N counted along it
# [12] = target: VAX1 (Homo sapiens, UniProt Q5SQQ9 86-172)
# Chain of VAX1 (Homo sapiens, UniProt Q5SQQ9 86-172) (Q5SQQ9 86-172): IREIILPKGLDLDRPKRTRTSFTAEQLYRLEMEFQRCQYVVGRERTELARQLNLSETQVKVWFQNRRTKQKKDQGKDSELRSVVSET
# [13] = target: VAX1 (Homo sapiens, UniProt Q5SQQ9 86-172, T142I)
# Chain of VAX1 (Homo sapiens, UniProt Q5SQQ9 86-172, T142I) (Q5SQQ9 86-172 T142I): as the sequence (Q5SQQ9 86-172) above, with T57I counted along it
# [14] = target: VAX1 (Homo sapiens, UniProt Q5SQQ9 86-172, K157R)
# Chain of VAX1 (Homo sapiens, UniProt Q5SQQ9 86-172, K157R) (Q5SQQ9 86-172 K157R): as the sequence (Q5SQQ9 86-172) above, with K72R counted along it
# Chain of HOXD13 (Homo sapiens, UniProt P35453 263-343, T313R) (P35453 263-343 T313R): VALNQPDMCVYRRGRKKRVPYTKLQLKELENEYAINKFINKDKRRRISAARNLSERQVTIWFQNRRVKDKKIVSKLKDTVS
# Chain of HOXD13 (Homo sapiens, UniProt P35453 263-343, T313A) (P35453 263-343 T313A): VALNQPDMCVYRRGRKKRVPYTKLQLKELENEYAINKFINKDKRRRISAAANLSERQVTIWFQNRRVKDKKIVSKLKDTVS
# Chain of HOXD13 (Homo sapiens, UniProt P35453 263-343) (P35453 263-343): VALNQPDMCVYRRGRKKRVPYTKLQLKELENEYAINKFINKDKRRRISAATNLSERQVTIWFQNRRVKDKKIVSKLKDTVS
sequence,measurement,setting,value
CTTTACGA,binding signal,[1],"10.5 upbm affinity estimate (log intensity, higher = more binding, comparable within an allelic series)"
same,binding signal,[2],"11.8 upbm affinity estimate (log intensity, higher = more binding, comparable within an allelic series)"
same,binding signal,[3],"11.5 upbm affinity estimate (log intensity, higher = more binding, comparable within an allelic series)"
AGGGGGGA,binding signal,[1],"9.23 upbm affinity estimate (log intensity, higher = more binding, comparable within an allelic series)"
same,binding signal,[2],"9.47 upbm affinity estimate (log intensity, higher = more binding, comparable within an allelic series)"
same,binding signal,[3],"9.55 upbm affinity estimate (log intensity, higher = more binding, comparable within an allelic series)"
GAGTGTCA,binding signal,[4],"10.3 upbm affinity estimate (log intensity, higher = more binding, comparable within an allelic series)"
GGTGTAGA,binding signal,[4],"10.3 upbm affinity estimate (log intensity, higher = more binding, comparable within an allelic series)"
TCTATAAA,binding signal,[1],"11 upbm affinity estimate (log intensity, higher = more binding, comparable within an allelic series)"
same,binding signal,[2],"12.2 upbm affinity estimate (log intensity, higher = more binding, comparable within an allelic series)"
same,binding signal,[3],"11.9 upbm affinity estimate (log intensity, higher = more binding, comparable within an allelic series)"
same,binding signal,[5],"11 upbm affinity estimate (log intensity, higher = more binding, comparable within an allelic series)"
ACTGACAC,binding signal,[4],"10.4 upbm affinity estimate (log intensity, higher = more binding, comparable within an allelic series)"
GTTATTAA,binding signal,[1],"10.7 upbm affinity estimate (log intensity, higher = more binding, comparable within an allelic series)"
same,binding signal,[6],"10.4 upbm affinity estimate (log intensity, higher = more binding, comparable within an allelic series)"
same,binding signal,[7],"8.66 upbm affinity estimate (log intensity, higher = more binding, comparable within an allelic series)"
AGGGTGTC,binding signal,[4],"10.5 upbm affinity estimate (log intensity, higher = more binding, comparable within an allelic series)"
GTTGTAAA,binding signal,[1],"10.6 upbm affinity estimate (log intensity, higher = more binding, comparable within an allelic series)"
same,binding signal,[2],"11.8 upbm affinity estimate (log intensity, higher = more binding, comparable within an allelic series)"
same,binding signal,[3],"11.7 upbm affinity estimate (log intensity, higher = more binding, comparable within an allelic series)"
GTGTCATA,binding signal,[4],"10.8 upbm affinity estimate (log intensity, higher = more binding, comparable within an allelic series)"
AGTGTCAC,binding signal,[4],"10.4 upbm affinity estimate (log intensity, higher = more binding, comparable within an allelic series)"
CGACACCG,binding signal,[4],"10.2 upbm affinity estimate (log intensity, higher = more binding, comparable within an allelic series)"
TTGTAAAA,binding signal,[1],"10.7 upbm affinity estimate (log intensity, higher = more binding, comparable within an allelic series)"
same,binding signal,[2],"11.8 upbm affinity estimate (log intensity, higher = more binding, comparable within an allelic series)"
same,binding signal,[3],"11.6 upbm affinity estimate (log intensity, higher = more binding, comparable within an allelic series)"
GTGTCAAA,binding signal,[4],"10.3 upbm affinity estimate (log intensity, higher = more binding, comparable within an allelic series)"
CGCAGCCC,binding signal,[1],"9.49 upbm affinity estimate (log intensity, higher = more binding, comparable within an allelic series)"
same,binding signal,[2],"9.55 upbm affinity estimate (log intensity, higher = more binding, comparable within an allelic series)"
same,binding signal,[3],"9.57 upbm affinity estimate (log intensity, higher = more binding, comparable within an allelic series)"
ATATAAAT,binding signal,[1],"10.8 upbm affinity estimate (log intensity, higher = more binding, comparable within an allelic series)"
same,binding signal,[3],"11.6 upbm affinity estimate (log intensity, higher = more binding, comparable within an allelic series)"
same,binding signal,[5],"11 upbm affinity estimate (log intensity, higher = more binding, comparable within an allelic series)"
CTTGACAC,binding signal,[4],"10.3 upbm affinity estimate (log intensity, higher = more binding, comparable within an allelic series)"
GACACCGA,binding signal,[4],"10.4 upbm affinity estimate (log intensity, higher = more binding, comparable within an allelic series)"
GATTATGA,binding signal,[8],"11.2 upbm affinity estimate (log intensity, higher = more binding, comparable within an allelic series)"
GGGTGTAA,binding signal,[4],"10.4 upbm affinity estimate (log intensity, higher = more binding, comparable within an allelic series)"
GTGTCACA,binding signal,[4],"10.7 upbm affinity estimate (log intensity, higher = more binding, comparable within an allelic series)"
AACACTCC,binding signal,[8],"11.3 upbm affinity estimate (log intensity, higher = more binding, comparable within an allelic series)"
AAGGTGTA,binding signal,[4],"10.1 upbm affinity estimate (log intensity, higher = more binding, comparable within an allelic series)"
TAGTGTCA,binding signal,[4],"10.4 upbm affinity estimate (log intensity, higher = more binding, comparable within an allelic series)"
ACCAGGGG,binding signal,[1],"9.62 upbm affinity estimate (log intensity, higher = more binding, comparable within an allelic series)"
same,binding signal,[2],"9.61 upbm affinity estimate (log intensity, higher = more binding, comparable within an allelic series)"
same,binding signal,[3],"9.9 upbm affinity estimate (log intensity, higher = more binding, comparable within an allelic series)"
AATTACGC,binding signal,[8],"11.3 upbm affinity estimate (log intensity, higher = more binding, comparable within an allelic series)"
GTACTAGA,binding signal,[8],"12.1 upbm affinity estimate (log intensity, higher = more binding, comparable within an allelic series)"
AGTGTCAA,binding signal,[4],"10.3 upbm affinity estimate (log intensity, higher = more binding, comparable within an allelic series)"
AGTGCTAA,binding signal,[8],"12 upbm affinity estimate (log intensity, higher = more binding, comparable within an allelic series)"
AAGGTGTC,binding signal,[4],"10.5 upbm affinity estimate (log intensity, higher = more binding, comparable within an allelic series)"
CGTAATAA,binding signal,[8],"11 upbm affinity estimate (log intensity, higher = more binding, comparable within an allelic series)"
GGCCGGCA,binding signal,[1],"9.49 upbm affinity estimate (log intensity, higher = more binding, comparable within an allelic series)"
same,binding signal,[2],"9.56 upbm affinity estimate (log intensity, higher = more binding, comparable within an allelic series)"
same,binding signal,[3],"9.65 upbm affinity estimate (log intensity, higher = more binding, comparable within an allelic series)"
CTAAGTTA,binding signal,[8],"11.2 upbm affinity estimate (log intensity, higher = more binding, comparable within an allelic series)"
GACACCAA,binding signal,[4],"10.5 upbm affinity estimate (log intensity, higher = more binding, comparable within an allelic series)"
ACTTGTTC,binding signal,[8],"11.7 upbm affinity estimate (log intensity, higher = more binding, comparable within an allelic series)"
ATTTTATA,binding signal,[1],"10.9 upbm affinity estimate (log intensity, higher = more binding, comparable within an allelic series)"
same,binding signal,[2],"11.8 upbm affinity estimate (log intensity, higher = more binding, comparable within an allelic series)"
same,binding signal,[3],"11.9 upbm affinity estimate (log intensity, higher = more binding, comparable within an allelic series)"
same,binding signal,[5],"11.1 upbm affinity estimate (log intensity, higher = more binding, comparable within an allelic series)"
GGTGTAAA,binding signal,[4],"10.4 upbm affinity estimate (log intensity, higher = more binding, comparable within an allelic series)"
ATTGACAC,binding signal,[4],"10.5 upbm affinity estimate (log intensity, higher = more binding, comparable within an allelic series)"
CGGGTGTC,binding signal,[4],"10.4 upbm affinity estimate (log intensity, higher = more binding, comparable within an allelic series)"
CAATTCAA,binding signal,[8],"11.8 upbm affinity estimate (log intensity, higher = more binding, comparable within an allelic series)"
TAATATAA,binding signal,[1],"10.8 upbm affinity estimate (log intensity, higher = more binding, comparable within an allelic series)"
same,binding signal,[3],"11.6 upbm affinity estimate (log intensity, higher = more binding, comparable within an allelic series)"
same,binding signal,[5],"11 upbm affinity estimate (log intensity, higher = more binding, comparable within an allelic series)"
GGTGTCGA,binding signal,[4],"10.5 upbm affinity estimate (log intensity, higher = more binding, comparable within an allelic series)"
CTGTGGCC,binding signal,[9],"7.86 upbm affinity estimate (log intensity, higher = more binding, comparable within an allelic series)"
CGTCCTGC,binding signal,[9],"7.8 upbm affinity estimate (log intensity, higher = more binding, comparable within an allelic series)"
ACTTACAT,binding signal,[10],"8.97 upbm affinity estimate (log intensity, higher = more binding, comparable within an allelic series)"
same,binding signal,[11],"8.46 upbm affinity estimate (log intensity, higher = more binding, comparable within an allelic series)"
CGCTTAAG,binding signal,[12],"9.23 upbm affinity estimate (log intensity, higher = more binding, comparable within an allelic series)"
same,binding signal,[13],"8.86 upbm affinity estimate (log intensity, higher = more binding, comparable within an allelic series)"
same,binding signal,[14],"9.02 upbm affinity estimate (log intensity, higher = more binding, comparable within an allelic series)"
